# According to PubChem BioAssay AID1159580 (chemical genetic matrix, 2015):
# Hit rate of the full screen: of about 5,500 compounds, about 2,000 (36%) were called active. Another 18% or so got no clear call; they are omitted. This is one part of the list. A number with no mark means an inactive call. No stated cut-off is given here; in the data, active means normalized growth mostly below about 0.91 (no sharp cut-off); inconclusive means no clear call, values can overlap the other calls; inactive means mostly above about 0.92.
# Assay: chemical genetic growth profiling, strain panel (AID 1159580);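 further: tested at 20 µM; growth read once vehicle control cultures reached saturation at 30 °C; 1 = growth at the plate median or of vehicle wells; lower values mean less growth of the strain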
# Conditions: growth OD
# [1] = S. cerevisiae deletion strains, locus YDL101C, strain DUN1, active compounds read low
# [2] = S. cerevisiae deletion strains, locus YHR030C, strain SLT2, active compounds read low
# [3] = S. cerevisiae deletion strains, locus YAL040C, strain CLN3, active compounds read low
# [4] = S. cerevisiae deletion strains, locus YCL061C, strain MRC1 (second series), active compounds read low
# [5] = S. cerevisiae deletion strains, locus YDR363W, strain ESC2, active compounds read low
# [6] = S. cerevisiae deletion strains, locus YER002W, strain NOP16, active compounds read low
# [7] = S. cerevisiae deletion strains, locus YMR307W, strain GAS1, active compounds read low
# [8] = S. cerevisiae deletion strains, locus YNL175C, strain NOP13, active compounds read low
# [9] = S. cerevisiae deletion strains, locus YNL197C, strain WHI3, active compounds read low
# [10] = S. cerevisiae deletion strains, locus YNL224C, strain SQS1, active compounds read low
# [11] = S. cerevisiae deletion strains, locus YNL322C, strain KRE1, active compounds read low
# [12] = S. cerevisiae deletion strains, locus YOR083W, strain WHI5 (second series), active compounds read low
# [13] = S. cerevisiae deletion strains, locus YPL055C, strain LGE1, active compounds read low
# [14] = S. cerevisiae deletion strains, locus YPL241C, strain CIN2, active compounds read low
# [15] = S. cerevisiae deletion strains, locus YAL013W, strain DEP1, active compounds read low
# [16] = S. cerevisiae deletion strains, locus YDR150W, strain NUM1, active compounds read low
# [17] = S. cerevisiae deletion strains, locus YGR078C, strain PAC10, active compounds read low
compound,measurement,setting,value
Cc1ccc(C)c(CSc2nc(C3CCCCC3)c(C#N)c(=O)[nH]2)c1,normalized growth,"S. cerevisiae deletion strains, locus YAR019C, strain CDC15, active compounds read low",0.979
same,normalized growth,"S. cerevisiae deletion strains, locus YBL105C, strain PKC1, active compounds read low",0.975
same,normalized growth,"S. cerevisiae deletion strains, locus YBR135W, strain CKS1, active compounds read low",0.964
same,normalized growth,"S. cerevisiae deletion strains, locus YBR136W, strain MEC1, active compounds read low",0.98
same,normalized growth,"S. cerevisiae deletion strains, locus YBR160W, strain CDC28, active compounds read low",0.98
same,normalized growth,"S. cerevisiae deletion strains, locus YDL017W, strain CDC7, active compounds read low",0.981
same,normalized growth,"S. cerevisiae deletion strains, locus YDL028C, strain MPS1, active compounds read low",0.985
same,normalized growth,[1],0.983
same,normalized growth,"S. cerevisiae deletion strains, locus YDL108W, strain KIN28, active compounds read low",0.985
same,normalized growth,"S. cerevisiae deletion strains, locus YDL132W, strain cdc53, active compounds read low",0.973
same,normalized growth,"S. cerevisiae deletion strains, locus YDL214C, strain PRR2, active compounds read low",1
same,normalized growth,"S. cerevisiae deletion strains, locus YDR052C, strain DBF4, active compounds read low",0.968
same,normalized growth,"S. cerevisiae deletion strains, locus YDR054C, strain cdc34, active compounds read low",0.983
same,normalized growth,"S. cerevisiae deletion strains, locus YDR226W, strain ADK1, active compounds read low",0.984
same,normalized growth,"S. cerevisiae deletion strains, locus YDR477W, strain SNF1, active compounds read low",1
same,normalized growth,"S. cerevisiae deletion strains, locus YER123W, strain YCK3, active compounds read low",1.01
same,normalized growth,"S. cerevisiae deletion strains, locus YER133W, strain GLC7, active compounds read low",1.01
same,normalized growth,"S. cerevisiae deletion strains, locus YFL009W, strain cdc4, active compounds read low",0.981
same,normalized growth,"S. cerevisiae deletion strains, locus YFL029C, strain CAK1, active compounds read low",0.983
same,normalized growth,"S. cerevisiae deletion strains, locus YFR003C, strain YPI1, active compounds read low",0.98
same,normalized growth,"S. cerevisiae deletion strains, locus YFR019W, strain FAB1, active compounds read low",0.992
same,normalized growth,"S. cerevisiae deletion strains, locus YFR028C, strain CDC14, active compounds read low",0.975
same,normalized growth,"S. cerevisiae deletion strains, locus YGR040W, strain KSS1, active compounds read low",1.02
same,normalized growth,"S. cerevisiae deletion strains, locus YGR052W, strain FMP48, active compounds read low",1.11
same,normalized growth,"S. cerevisiae deletion strains, locus YGR092W, strain DBF2, active compounds read low",0.987
same,normalized growth,[2],1.18 [resistant] (active)
same,normalized growth,"S. cerevisiae deletion strains, locus YHR079C, strain IRE1, active compounds read low",1.12
same,normalized growth,"S. cerevisiae deletion strains, locus YHR082C, strain KSP1, active compounds read low",1.14
same,normalized growth,"S. cerevisiae deletion strains, locus YHR205W, strain SCH9, active compounds read low",0.988
same,normalized growth,"S. cerevisiae deletion strains, locus YIL147C, strain SLN1, active compounds read low",0.971
same,normalized growth,"S. cerevisiae deletion strains, locus YJL095W, strain BCK1, active compounds read low",1.12
same,normalized growth,"S. cerevisiae deletion strains, locus YJL128C, strain PBS2, active compounds read low",0.981
same,normalized growth,"S. cerevisiae deletion strains, locus YJL157C, strain FAR1, active compounds read low",1
same,normalized growth,"S. cerevisiae deletion strains, locus YJR016C, strain ILV3, active compounds read low",0.989
same,normalized growth,"S. cerevisiae deletion strains, locus YJR066W, strain TOR1 (second series), active compounds read low",0.99
same,normalized growth,"S. cerevisiae deletion strains, locus YJR066W, strain TOR1, active compounds read low",1.17
same,normalized growth,"S. cerevisiae deletion strains, locus YKL048C, strain ELM1, active compounds read low",0.98
same,normalized growth,"S. cerevisiae deletion strains, locus YKL067W, strain YNK1, active compounds read low",0.98
same,normalized growth,"S. cerevisiae deletion strains, locus YKL101W, strain HSL1, active compounds read low",0.992
same,normalized growth,"S. cerevisiae deletion strains, locus YKL193C, strain SDS22, active compounds read low",0.97
same,normalized growth,"S. cerevisiae deletion strains, locus YKL203C, strain TOR2, active compounds read low",1.09
same,normalized growth,"S. cerevisiae deletion strains, locus YLR113W, strain HOG1, active compounds read low",1.06
same,normalized growth,"S. cerevisiae deletion strains, locus YLR133W, strain CKI1, active compounds read low",0.984
same,normalized growth,"S. cerevisiae deletion strains, locus YLR403W, strain SFP1, active compounds read low",0.999
same,normalized growth,"S. cerevisiae deletion strains, locus YML070W, strain DAK1, active compounds read low",1
same,normalized growth,"S. cerevisiae deletion strains, locus YMR001C, strain CDC5, active compounds read low",0.971
same,normalized growth,"S. cerevisiae deletion strains, locus YMR205C, strain PFK2 (second series), active compounds read low",0.99
same,normalized growth,"S. cerevisiae deletion strains, locus YMR277W, strain FCP1, active compounds read low",0.978
same,normalized growth,"S. cerevisiae deletion strains, locus YNL006W, strain LST8, active compounds read low",0.978
same,normalized growth,"S. cerevisiae deletion strains, locus YNL020C, strain ARK1, active compounds read low",0.982
same,normalized growth,"S. cerevisiae deletion strains, locus YNL161W, strain CBK1, active compounds read low",0.984
same,normalized growth,"S. cerevisiae deletion strains, locus YNL183C, strain NPR1, active compounds read low",1.11
same,normalized growth,"S. cerevisiae deletion strains, locus YNL207W, strain RIO2, active compounds read low",0.995
same,normalized growth,"S. cerevisiae deletion strains, locus YNL222W, strain SSU72, active compounds read low",0.972
same,normalized growth,"S. cerevisiae deletion strains, locus YNL307C, strain MCK1 (second series), active compounds read low",0.996
same,normalized growth,"S. cerevisiae deletion strains, locus YOL078W, strain AVO1, active compounds read low",0.982
same,normalized growth,"S. cerevisiae deletion strains, locus YOL136C, strain PFK27, active compounds read low",1.01
same,normalized growth,"S. cerevisiae deletion strains, locus YOR061W, strain CKA2, active compounds read low",0.996
same,normalized growth,"S. cerevisiae deletion strains, locus YOR119C, strain RIO1, active compounds read low",1.04
same,normalized growth,"S. cerevisiae deletion strains, locus YOR231W, strain MKK1, active compounds read low",1.1
same,normalized growth,"S. cerevisiae deletion strains, locus YOR329C, strain SCD5, active compounds read low",0.985
same,normalized growth,"S. cerevisiae deletion strains, locus YPL031C, strain PHO85, active compounds read low",1.01
same,normalized growth,"S. cerevisiae deletion strains, locus YPL153C, strain RAD53, active compounds read low",1.01
same,normalized growth,"S. cerevisiae deletion strains, locus YPL204W, strain HRR25, active compounds read low",1
same,normalized growth,"S. cerevisiae deletion strains, locus YPL209C, strain IPL1, active compounds read low",0.988
same,normalized growth,"S. cerevisiae deletion strains, locus YPL256C, strain CLN2, active compounds read low",1.12
same,normalized growth,"S. cerevisiae deletion strains, locus YPR025C, strain CCL1, active compounds read low",0.973
same,normalized growth,"S. cerevisiae deletion strains, locus YPR106W, strain ISR1, active compounds read low",0.987
same,normalized growth,"S. cerevisiae deletion strains, locus YPR111W, strain DBF20, active compounds read low",0.977
same,normalized growth,"S. cerevisiae deletion strains, strain NNK1, active compounds read low",0.994
same,normalized growth,"S. cerevisiae deletion strains, strain TSCII, active compounds read low",0.981
NCc1cc(=O)[nH]o1,normalized growth,[3],1.05
same,normalized growth,[4],1
same,normalized growth,[5],1.01
same,normalized growth,[6],1.02
same,normalized growth,[7],1
same,normalized growth,[8],1
same,normalized growth,[9],1.02
same,normalized growth,[10],1.01
same,normalized growth,[11],1.01
same,normalized growth,[12],1
same,normalized growth,[13],1.01
same,normalized growth,[14],0.989
Cc1noc(C)c1C(=O)N1CCN(c2ncc(C(F)(F)F)cc2Cl)CC1,normalized growth,[15],0.994
same,normalized growth,"S. cerevisiae deletion strains, locus YBR229C, strain ROT2, active compounds read low",0.988
same,normalized growth,"S. cerevisiae deletion strains, locus YCL061C, strain MRC1, active compounds read low",0.993
same,normalized growth,[1],0.977
same,normalized growth,[16],0.897
same,normalized growth,"S. cerevisiae deletion strains, locus YEL061C, strain CIN8, active compounds read low",0.975
same,normalized growth,[17],0.994
same,normalized growth,[2],1.07
same,normalized growth,"S. cerevisiae deletion strains, locus YHR087W, strain rtc3, active compounds read low",0.975
same,normalized growth,"S. cerevisiae deletion strains, locus YJR043C, strain POL32, active compounds read low",0.998
same,normalized growth,"S. cerevisiae deletion strains, locus YJR075W, strain HOC1, active compounds read low",0.972
same,normalized growth,"S. cerevisiae deletion strains, locus YKL190W, strain CNB1, active compounds read low",1
same,normalized growth,"S. cerevisiae deletion strains, locus YLR039C, strain RIC1, active compounds read low",0.995
same,normalized growth,"S. cerevisiae deletion strains, locus YLR058C, strain SHM2 (second series), active compounds read low",1
same,normalized growth,"S. cerevisiae deletion strains, locus YLR085C, strain ARP6, active compounds read low",0.982
same,normalized growth,"S. cerevisiae deletion strains, locus YLR262C, strain YPT6, active compounds read low",0.979
same,normalized growth,"S. cerevisiae deletion strains, locus YML094W, strain GIM5, active compounds read low",0.968
same,normalized growth,"S. cerevisiae deletion strains, locus YMR219W, strain ESC1, active compounds read low",1
same,normalized growth,"S. cerevisiae deletion strains, locus YMR263W, strain SAP30, active compounds read low",1.01
same,normalized growth,"S. cerevisiae deletion strains, locus YNL128W, strain TEP1, active compounds read low",0.99
same,normalized growth,"S. cerevisiae deletion strains, locus YNL153C, strain GIM3, active compounds read low",0.986
same,normalized growth,"S. cerevisiae deletion strains, locus YNL298W, strain CLA4 (second series), active compounds read low",1.02
same,normalized growth,[11],0.989
same,normalized growth,"S. cerevisiae deletion strains, locus YNR030W, strain Alg12, active compounds read low",0.97
same,normalized growth,"S. cerevisiae deletion strains, locus YOL006C, strain TOP1, active compounds read low",0.99
same,normalized growth,[13],0.933
same,normalized growth,[14],1.1
same,normalized growth,"S. cerevisiae deletion strains, locus YPR135W, strain CTF4, active compounds read low",0.942
same,normalized growth,"S. cerevisiae strains, strain wild type, active compounds read low",0.993
c1cnc(N2CCN(Cc3ccc4c(c3)OCO4)CC2)nc1,normalized growth,[15],0.95
same,normalized growth,[3],0.967
same,normalized growth,[4],0.982
same,normalized growth,[16],0.996
same,normalized growth,[5],0.988
same,normalized growth,[6],0.988
same,normalized growth,[17],0.993
same,normalized growth,[7],0.999
same,normalized growth,[8],1
same,normalized growth,[9],0.976
same,normalized growth,[10],0.985
same,normalized growth,[11],0.979
same,normalized growth,[12],0.985
same,normalized growth,[13],0.991
